Source: PubChem BioAssay (several laboratories)
SENP8 block-1: SENP8 (human) protease inhibition. inhibition, % at 20 µM. 0.64% of 360,000 active. Q96LD8. recombinant SENP8, Nedd8 substrate fluorescence. AID 602440; in the data active = inhibition mostly above about 40%, no sharp cut-off; inactive = mostly below about 27%
Target sequence (Q96LD8 whole entry, looked up): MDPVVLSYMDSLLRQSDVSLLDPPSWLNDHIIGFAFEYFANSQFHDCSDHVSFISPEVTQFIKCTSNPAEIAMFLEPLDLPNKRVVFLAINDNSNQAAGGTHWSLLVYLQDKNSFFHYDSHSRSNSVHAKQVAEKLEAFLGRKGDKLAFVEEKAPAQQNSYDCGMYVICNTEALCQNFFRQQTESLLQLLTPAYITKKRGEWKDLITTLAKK
SENP7 block: SENP7 protease inhibition; recombinant SENP7, Z-RLRGG-aminoluciferin luminescence, 40 min; inhibition, % at 5 µM; 1.5% of 330,000 active; AID 434973;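 active = inhibition above about 50% at the single test dose, limit read from the data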
SENP6 block: inhibitors of human SENP6 protease; Q9GZR1; Recombinant SENP6 catalytic domain, aminoluciferin luminescence; inhibition, % at 10 µM; 1.8% of 330,000 active; AID 2599;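 active = inhibition above about 50% at the single tested dose, limit read from the data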
Target sequence (Q9GZR1 628-1112 limits assumed): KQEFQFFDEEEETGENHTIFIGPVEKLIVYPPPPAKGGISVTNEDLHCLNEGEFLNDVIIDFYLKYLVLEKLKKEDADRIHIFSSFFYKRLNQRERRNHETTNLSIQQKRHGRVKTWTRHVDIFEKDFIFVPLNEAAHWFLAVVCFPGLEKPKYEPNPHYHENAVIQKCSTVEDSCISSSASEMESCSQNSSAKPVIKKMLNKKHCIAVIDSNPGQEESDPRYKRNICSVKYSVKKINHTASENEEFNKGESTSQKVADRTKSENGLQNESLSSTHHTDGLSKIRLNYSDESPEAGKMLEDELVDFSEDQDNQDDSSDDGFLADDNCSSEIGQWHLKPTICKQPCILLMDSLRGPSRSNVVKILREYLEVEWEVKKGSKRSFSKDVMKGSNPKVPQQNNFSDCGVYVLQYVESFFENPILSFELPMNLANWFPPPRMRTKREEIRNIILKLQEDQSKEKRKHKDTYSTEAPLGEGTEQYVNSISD
SENP8 block-2: inhibitors of human SENP8 protease; Q96LD8; purified SENP8, Z-RLRGG-aminoluciferin cleavage, luminescence; inhibition, % at 10 µM; 1.2% of 330,000 active; AID 2540; in the data active = inhibition above about 50%
Platelet DG rel: modulates dense granule release in human platelets; 0.22% of 300,000 active; inhibition, %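 (compounds screened at 7.5 µM in platelet-rich plasma)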; human platelet-rich plasma, SFLLRN dense granule ATP release, luminescence;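 active = mean replicate score, as percent of positive control, at or above 50; inconclusive = mean below 50 but at least one replicate at or above 50; inactive = mean and every replicate below 50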
SENP8 conf: human SENP8 inhibition, confirmed; 40% of 6,200 active; inhibition, % at 12.5 µM; Recombinant SENP8, Z-RLRGG-aminoluciferin luminescence, 60 min; shares compounds with SENP7 block; AID 488912;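 active = mean inhibition across replicates above about 50%, limit read from the data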
SENP6 conf: confirmation of human SENP6 protease inhibitors | shares compounds with SENP7 block | recombinant SENP6, Z-RLRGG-aminoluciferin luminescence | 58% of 6,200 active | inhibition, % at 12.5 µM
SENP7 conf: confirmation of human SENP7 protease inhibitors | shares compounds with SENP7 block | recombinant SENP7, Z-RLRGG-aminoluciferin luminescence, 40 min | inhibition, % at 12.5 µM | 69% of 6,200 active | AID 488917
Casp3 SENP sel: inhibits human caspase-3 in SENP selectivity test; shares compounds with SENP7 block; purified caspase-3, Z-DEVD-aminoluciferin luminescence, 60 min; inhibition, % at 12.5 µM; 60% of 6,200 active;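 active = mean inhibition above about 50%, limit read from the data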
Luc interf: counter-screen for SENP inhibitors: luminescence interference; Pre-incubated SENP8/Z-RLRGG-aminoluciferin, luciferase luminescence interference; inhibition, % at 12.5 µM; 39% of 6,200 active; shares compounds with SENP7 block;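 active = mean inhibition above about 50% when retested at one dose, limit read from the data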
Each line names hits and unclear results; the compound was inactive in the other large screens (follow-up assays come after a bar, where shown). Most compounds without a hit are left out; they make up all but 2.4% or so of the library.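 Rule for the calls, unless noted: active = mean inhibition above about 50% in the one-dose retest (limit read from the data); inactive = the rest.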

CSc1ccc(/C=N/NC(=O)c2cc(O)cc(O)c2)cc1	SENP6 block 58.2 | SENP8 conf 59.1 | SENP6 conf 57.9 | SENP7 conf 84.4 | Casp3 SENP sel 65.2 | Luc interf 64.9
Cc1nc(NC(=O)c2cccnc2Cl)sc1C	SENP6 block 54 | SENP8 conf inactive | SENP6 conf inactive | SENP7 conf 75 | Casp3 SENP sel 80 | Luc interf 60
Cc1ccccc1-c1nc2sc3c(c2c(=O)n1N)CCCC3	none
COc1cc(C(=O)NCCN2C(=O)S/C(=C\c3cccs3)C2=O)cc(OC)c1OC	SENP7 block 64.1, SENP8 block-2 55.6 | SENP8 conf inactive | SENP6 conf inactive | SENP7 conf inactive | Casp3 SENP sel inactive | Luc interf inactive
Cc1cc(C(=O)COC(=O)c2ccc(Br)o2)c(C)n1Cc1ccco1	none (no result: SENP8 block-1)
CCOC(=O)Cn1nc(C)n(-c2ccc(C)cc2)c1=O	SENP7 block 101.1 | SENP8 conf inactive | SENP6 conf inactive | SENP7 conf inactive | Casp3 SENP sel inactive | Luc interf inactive
O=C(c1ccccc1)c1cnc(-c2ccc(Cl)cc2)s1	SENP7 block 97, SENP6 block 80 | SENP8 conf inactive | SENP6 conf inactive | SENP7 conf inactive | Casp3 SENP sel inactive | Luc interf inactive
CCNc1nc(N)nc(-c2cc(Cl)ccc2O)n1	SENP7 block 65, SENP6 block 83, SENP8 block-2 55 | SENP8 conf 72 | SENP6 conf 69 | SENP7 conf 90 | Casp3 SENP sel inactive | Luc interf inactive
CCCCn1c(N)c(N(CCOC)C(=O)CSc2nnc(-c3ccc(F)cc3)n2N)c(=O)[nH]c1=O	none
Cc1c(C)c2ccc(OCC(=O)Nc3nccs3)cc2oc1=O	SENP7 block 83.7, SENP6 block 56.1, SENP8 block-2 51.0 | SENP8 conf inactive | SENP6 conf inactive | SENP7 conf inactive | Casp3 SENP sel inactive | Luc interf inactive
COc1cccc(/C=N/Nc2c(Cl)cncc2Cl)c1O	SENP7 block 61.8, SENP6 block 75.6, SENP8 block-2 66.4 | SENP8 conf 74.1 | SENP6 conf 71.0 | SENP7 conf 89.8 | Casp3 SENP sel 65.0 | Luc interf 72.1
O=C(c1cc(-c2ccc(Cl)cc2Cl)on1)N1CCOCC1	SENP6 block 62.4 | SENP8 conf inactive | SENP6 conf inactive | SENP7 conf 84.6 | Casp3 SENP sel 72.1 | Luc interf 50.8
CCN(CC)C(=S)SC1CCCCN(C(=O)c2ccc(F)cc2)C1=O (stereo not given)	none
CCOC(=O)C1=C(C)c2ccccc2N(C(=O)OC)C1(C)C(=O)OCC (stereo not given)	none (no result: SENP6 block, SENP8 block-2, Platelet DG rel)
Cn1c(SCc2ccc([N+](=O)[O-])cc2)nnc1-c1ccncc1	none
Fc1cccc(Cl)c1/C=C/c1cnc2ccccc2n1	SENP6 block 96, SENP8 block-2 96 | SENP8 conf inactive | SENP6 conf 84 | SENP7 conf 66 | Casp3 SENP sel 58 | Luc interf 74
CC(C)c1ccc(NC(=S)Nc2cccc3ccccc23)cc1	none
Cc1cccc(CN2CCC(Oc3ccc(C(=O)N4CCCC4)cc3)CC2)n1	none
COc1cccc(C(=O)Nc2ccc(C(F)(F)F)n(C)c2=O)c1	SENP7 block 80, SENP8 block-2 65 | SENP8 conf inactive | SENP6 conf inactive | SENP7 conf 82 | Casp3 SENP sel 70 | Luc interf inactive
CCOc1cc(C(c2c(C)[nH][nH]c2=O)c2c(C)[nH][nH]c2=O)ccc1OC(=O)c1cccc([N+](=O)[O-])c1	none
COc1cccc(C(=O)Nc2ccc(C3CC3(Cl)Cl)cc2)c1 (stereo not given)	SENP7 block 94, SENP6 block 85, SENP8 block-2 92 | SENP8 conf 96 | SENP6 conf 97 | SENP7 conf 103 | Casp3 SENP sel 92 | Luc interf inactive
O=c1cc(-c2ccc(O)cc2)oc2c1ccc1ccccc12	none (no result: Platelet DG rel)
c1ccc2[nH]c(-c3ccc4c(c3)OCO4)nc2c1	SENP7 block 97, SENP6 block 96, SENP8 block-2 93, Platelet DG rel 73 | SENP8 conf 96 | SENP6 conf 97 | SENP7 conf 102 | Casp3 SENP sel 97 | Luc interf 96
O=C(Nc1ccc(NC(=O)C2CC2)nc1)c1ccccn1	SENP7 block 52, SENP6 block 55 (no result: Platelet DG rel) | SENP8 conf inactive | SENP6 conf inactive | SENP7 conf 61 | Casp3 SENP sel 70 | Luc interf inactive
O=C(Nc1cccnc1)c1cc(-c2cccs2)on1	SENP7 block 84, SENP6 block 74, SENP8 block-2 51 | SENP8 conf inactive | SENP6 conf inactive | SENP7 conf 80 | Casp3 SENP sel 79 | Luc interf inactive
O=C(Nc1cccc(Oc2c(F)c(F)c(F)c(F)c2F)c1)N1C[C@@H]2C[C@@H](C1)c1cccc(=O)n1C2	none
COCCN(C(=O)COC(=O)CCc1ccc(OC)cc1)c1c(N)n(Cc2ccccc2)c(=O)[nH]c1=O	none
Oc1cccc(/C=N/N(Cc2ccccc2)c2ccccc2)c1	none
c1ccc2sc(-c3ccncc3)nc2c1	SENP7 block 67, SENP6 block 68 | SENP8 conf inactive | SENP6 conf 55 | SENP7 conf 83 | Casp3 SENP sel 80 | Luc interf inactive
CS(=O)(=O)Cc1ccc(C(=O)N2CCN(C(=O)c3cccs3)CC2)cc1	none (no result: Platelet DG rel)
Clc1ccc(-c2nc(-c3ccccn3)no2)cc1Cl	SENP7 block 98, SENP6 block 92, SENP8 block-2 96 | SENP8 conf 91 | SENP6 conf 94 | SENP7 conf 98 | Casp3 SENP sel 93 | Luc interf 76
Cc1nc2sccn2c(=O)c1S(=O)(=O)N1CCN(c2ccccc2)CC1	none
CN1CCN(c2ccc(-c3cccc(NC(=O)COc4ccc(Cl)cc4Cl)c3)nn2)CC1	SENP7 block 67 | SENP8 conf inactive | SENP6 conf inactive | SENP7 conf inactive | Casp3 SENP sel inactive | Luc interf inactive
CSc1ncccc1C(=O)OCc1ccccc1	SENP6 block 53.7 | SENP8 conf inactive | SENP6 conf inactive | SENP7 conf 59.9 | Casp3 SENP sel inactive | Luc interf inactive
COc1ccccc1/C=C/C(=O)Nc1ccc2c(c1)OCCO2	SENP7 block 60.0, SENP6 block 67.4, SENP8 block-2 51.6 | SENP8 conf 68.2 | SENP6 conf 66.1 | SENP7 conf 86.1 | Casp3 SENP sel inactive | Luc interf 63.0
Cc1ccc([N+](=O)[O-])cc1S(=O)(=O)Nc1cccc(-c2ccc(N3CCCC3)nn2)c1	SENP6 block 90, SENP8 block-2 83 | SENP8 conf 62 | SENP6 conf 76 | SENP7 conf 87 | Casp3 SENP sel 70 | Luc interf inactive
